Assay results from PubChem BioAssay (EPA / NIEHS).
Inconclusive results are not listed. Active and inactive are the calls of the source. Rule for the calls: active = hit-call score of the fitted dose curve at least 0.9, where 1 is the maximum; inconclusive = response in the unintended direction; inactive = score below 0.9.

molecular target: PGR (gene 5241) (UniProt P06401); experiment: NVS_NR_hPR: NovaScreen (NVS) Nuclear Receptor Binding Assay for human Progestron Receptor (PR) (AID 2283360);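 note: active means loss of bound radioligand signal versus DMSO baseline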
Sequence (P06401 whole entry, looked up): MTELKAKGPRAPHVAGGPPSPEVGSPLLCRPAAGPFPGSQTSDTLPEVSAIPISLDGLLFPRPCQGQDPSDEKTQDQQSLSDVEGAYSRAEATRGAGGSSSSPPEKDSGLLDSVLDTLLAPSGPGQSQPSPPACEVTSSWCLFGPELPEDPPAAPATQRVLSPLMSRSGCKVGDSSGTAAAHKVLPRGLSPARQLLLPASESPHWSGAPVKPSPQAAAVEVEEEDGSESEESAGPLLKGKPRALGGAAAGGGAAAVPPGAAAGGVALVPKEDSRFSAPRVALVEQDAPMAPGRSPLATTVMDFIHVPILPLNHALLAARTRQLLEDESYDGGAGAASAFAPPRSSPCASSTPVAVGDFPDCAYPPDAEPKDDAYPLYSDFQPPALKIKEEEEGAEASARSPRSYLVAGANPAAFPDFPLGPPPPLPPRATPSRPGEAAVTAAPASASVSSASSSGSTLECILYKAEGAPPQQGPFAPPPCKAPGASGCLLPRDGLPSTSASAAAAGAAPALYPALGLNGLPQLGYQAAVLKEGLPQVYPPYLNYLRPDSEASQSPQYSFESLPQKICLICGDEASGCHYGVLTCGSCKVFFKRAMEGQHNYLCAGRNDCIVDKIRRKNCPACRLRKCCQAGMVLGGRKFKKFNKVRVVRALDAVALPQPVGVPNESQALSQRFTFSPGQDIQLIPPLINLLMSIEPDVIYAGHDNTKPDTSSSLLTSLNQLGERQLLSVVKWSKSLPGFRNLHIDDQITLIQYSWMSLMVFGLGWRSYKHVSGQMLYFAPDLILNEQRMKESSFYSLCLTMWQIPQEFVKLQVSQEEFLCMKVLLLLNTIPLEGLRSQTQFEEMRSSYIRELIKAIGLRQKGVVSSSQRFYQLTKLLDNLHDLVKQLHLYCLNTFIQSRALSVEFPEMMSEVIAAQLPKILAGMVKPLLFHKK
Protocol: NVS_NR_hPR is a biochemical, single-readout assay that uses extracted gene-proteins from T47D in a cell-free assay. Measurements were taken 18 hours after chemical dosing in a 96-well plate.NVS_NR_hPR is one of one assay component(s) measured or calculated from the NVS_NR_hPR assay. It is designed to make measurements of radioligand binding, a form of binding reporter, as detected with scintillation counting signals by Lysate-based radiodetection technology.Data from the assay component NVS_NR_hPR was analyzed into 1 assay endpoint. This assay endpoint, NVS_NR_hPR, was analyzed in the positive analysis fitting direction relative to DMSO as the negative control and baseline of activity. Using a type of binding reporter, loss-of-signal activity can be used to understand changes in the binding as they relate to the gene PGR. Furthermore, this assay endpoint can be referred to as a primary readout, because the performed assay has only produced 1 assay endpoint. To generalize the intended target to other relatable targets, this assay endpoint is annotated to the nuclear receptor intended target family, where the subfamily is steroidal.
Binding assays used specific radioligands (tritiated, iodinated) with non-radioactive competitive displacement ligands in agonist or antagonist protocols (as indicated) and various reference compounds and inhibitors to titrate specific binding to receptors and transporters. Most enzyme assays (CYPs, kinases, phosphatases, proteases, HDACs) used recombinant protein and specific substrates (fluorescence mostly, some colorimetric and radioactive) and inhibitors, followed by a biochemical separation of substrate and product. All assays for the biochemical HTS were initially run in duplicate at a single concentration (10 uM for CYP450 assays and 25 uM for all others). […] Each assay was run with positive and negative controls, and concurrent controls on every plate. The follow-up (secondary) screen tested active chemical-pairs in concentration series, as well as a few additional assays not tested in the primary screen, some selected negative inactives, and several cases re-run in the concentration series for confirmatory purposes.

Row | SMILES | outcome | AC50
1 | CCCCNC(=O)OCC#CI | inactive | 
2 | CNC(=O)ON=CC(C)(C)SC | inactive | 
3 | CCOP(=S)(OCC)SCn1c(=O)oc2cc(Cl)ccc21 | inactive | 
4 | CC(C)Oc1cc(-n2nc(C(C)(C)C)oc2=O)c(Cl)cc1Cl | inactive | 
5 | CCCN(CCC)c1c([N+](=O)[O-])cc(S(N)(=O)=O)cc1[N+](=O)[O-] |  | 4.36 µM (active)
6 | CO/C=C(/C(=O)OC)c1ccccc1Oc1cc(Oc2ccccc2C#N)ncn1 | inactive | 
7 | CC1COC(Cn2cncn2)(c2ccc(Oc3ccc(Cl)cc3)cc2Cl)O1 (stereo not drawn) | inactive | 
8 | CCCC1COC(Cn2cncn2)(c2ccc(Cl)cc2Cl)O1 (stereo not drawn) | inactive | 
9 | CCOC(=O)CC(SP(=S)(OC)OC)C(=O)OCC (stereo not drawn) | inactive | 
10 | CON(C)C(=O)Nc1ccc(Cl)c(Cl)c1 | inactive | 
11 | CCCCOC(=O)c1ccccc1C(=O)OCCCC | inactive | 
12 | COC(=O)c1ccccc1C(=O)OC | inactive | 
13 | CCNc1nc(Cl)nc(NC(C)C)n1 | inactive | 
